The list is not random: actives were taken first. Their share in the collection is about 11%.
FLuc inh: Firefly luciferase inhibition profiling of diverse chemical library using quantitative high-throughput screening. purified P. pyralis luciferase, luminescence, biochemical. Potency, µM (doses to about 115 µM), actives largely listed as inhibitors. Luciferin 4-monooxygenase (Photinus pyralis), P08659. hit rate 2.5% among 76,000; note: nearly all actives have a fitted effect of over 65% in size
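Purified P. pyralis luciferase (10nM final) in 50mM Tris acetate pH 7.5, 10mM Mg acetate, 0.01% Tween-20, 0.05% BSA with 10uM D-luciferin and 10uM ATP. Compounds titrated qHTS. Luminescence imaged on CCD.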
NPR1 antag: Natriuretic polypeptide receptor (hNpr1) antagonism - Primary qHTS; hit rate 1.6% among 76,000; HEK293 hNpr1 GloSensor cGMP, ANP-stimulated luminescence; Potency, µM (top dose mostly 46.3 µM), actives largely listed as inhibitors; calls by dose curve; note: nearly all actives have a fitted effect of over 60% in size
Target sequence (P16066 whole entry, looked up): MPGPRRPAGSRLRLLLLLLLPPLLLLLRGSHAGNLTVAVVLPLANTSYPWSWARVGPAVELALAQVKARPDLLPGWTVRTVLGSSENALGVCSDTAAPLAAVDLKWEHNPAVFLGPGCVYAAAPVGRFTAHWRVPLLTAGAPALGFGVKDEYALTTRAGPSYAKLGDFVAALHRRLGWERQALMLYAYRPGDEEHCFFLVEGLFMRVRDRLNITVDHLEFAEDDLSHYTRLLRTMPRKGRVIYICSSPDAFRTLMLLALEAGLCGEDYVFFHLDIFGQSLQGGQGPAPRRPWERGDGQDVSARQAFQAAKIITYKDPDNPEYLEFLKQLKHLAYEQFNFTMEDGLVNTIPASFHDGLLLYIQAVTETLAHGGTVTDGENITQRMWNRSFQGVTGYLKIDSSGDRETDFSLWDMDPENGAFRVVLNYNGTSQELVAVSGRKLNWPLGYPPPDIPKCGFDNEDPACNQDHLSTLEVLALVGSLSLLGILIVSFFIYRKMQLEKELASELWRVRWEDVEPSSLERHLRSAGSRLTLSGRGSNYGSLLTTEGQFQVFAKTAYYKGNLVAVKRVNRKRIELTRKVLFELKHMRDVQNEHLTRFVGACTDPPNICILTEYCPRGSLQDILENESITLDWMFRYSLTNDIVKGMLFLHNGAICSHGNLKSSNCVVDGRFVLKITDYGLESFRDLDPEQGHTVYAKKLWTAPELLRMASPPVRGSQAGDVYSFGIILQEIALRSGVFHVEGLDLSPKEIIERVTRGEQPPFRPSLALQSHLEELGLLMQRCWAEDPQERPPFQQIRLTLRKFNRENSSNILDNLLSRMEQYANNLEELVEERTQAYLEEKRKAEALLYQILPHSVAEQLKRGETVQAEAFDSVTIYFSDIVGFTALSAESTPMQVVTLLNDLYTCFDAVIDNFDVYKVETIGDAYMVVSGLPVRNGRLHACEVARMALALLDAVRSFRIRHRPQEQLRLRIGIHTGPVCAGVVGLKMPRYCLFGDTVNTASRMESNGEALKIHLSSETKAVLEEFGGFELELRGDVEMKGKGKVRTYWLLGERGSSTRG
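HEK293 cells stably expressing human Npr1 and cGMP GloSensor pGS-40F, loaded 2 h with 2% GloSensor reagent, given compound 30 min at room temperature. Luminescence read before and 20 min after 0.1 nM hNppA.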
HEK cytotox: Cytotoxic Profiling in HEK 293 Cell Line of Diverse Libraries Using Quantitative High-Throughput Screening | hit rate 6.6% among 94,000 | Potency, µM (titrated, usually from 115 µM), usual class: inhibitors | HEK 293 viability, ATP luminescence (CellTiter-Glo), 48-72 h | AID 1345083, 2018; note: nearly all actives have a fitted effect of over 60% in size
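HEK 293 seeded at 250 cells/well receive compound via pintool. After 48 or 72 hr at 37 degree Celsius, 5% CO2 and 95% humidity, CellTiter-Glo is dispensed and luminescence read following 10 min at room temperature.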
NIH3T3 tox: Cytotoxic Profiling in NIH 3T3 Cell Line of Diverse Libraries Using Quantitative High-Throughput Screening. Potency, µM (series often up to 96.7 µM), actives largely listed as inhibitors. hit rate 4.3% among 94,000. NIH 3T3 viability, CellTiter-Glo ATP luminescence, 48-72 h; note: nearly all actives have a fitted effect of over 55% in size
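NIH 3T3 cells at 400 cells/well received 23 nL of compound by pintool and were incubated 48 or 72 h at 37 °C. Viability was read as ATP-coupled CellTiter-Glo luminescence.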
Numbers stand for hits; i = inactive; ? = inconclusive; nt = no result shown; ! = not active in a repeat. Unless noted, calls come from the whole dose curve; as a rule, active = well fitted curve in the direction sought with a large enough effect; inconclusive = small, poorly fitted or top-dose-only effect, or another doubt; inactive = no such curve, though single readings can be large; an effect the other way counts as inactive or inconclusive.

SMILES	FLuc inh	NPR1 antag	HEK cytotox	NIH3T3 tox
O=C(NCc1cccs1)C1CCCN(Cc2cccc(-c3ccc(F)cc3F)c2)C1 (stereo not given)	nt	nt	44.7µM	?
CN1CCCCCCN(C(=O)COc2ccccc2)[C@H]2CCC[C@H]2C1=O	i	i	i	i
COc1ccc(F)cc1-c1ccc(CN2CCC(NC(=O)c3ccc(C(F)(F)F)cc3)C2)cc1 (stereo not given)	nt	nt	20µM	?
CC(=O)N(C1CC1)C1CCOC2(CCN(C(=O)c3n[nH]c4ccccc34)CC2)C1 (stereo not given)	i	i	i	i
COc1cccc(C(=O)NC2CCCN(c3cc(-c4ccc(F)cc4)[nH]n3)C2)c1 (stereo not given)	?	i	?	45µM
COc1ccc(-c2cc(C(=O)N3CCOCC3)c3c(C4CCNC4)nn(C)c3n2)cc1 (stereo not given)	nt	nt	i	i
COc1ccccc1-c1cc(N2CCN(c3ccccn3)CC2)c2onc(C)c2n1	i	i	?	?
O=C1NCc2ccccc2CC12CCN(Cc1cccc(F)c1)C2 (stereo not given)	nt	nt	?	i
O=c1c2nc(Nc3cccnc3)ccc2ncn1-c1ccccc1	?	i	?	i
COc1cc(CNc2nccc3c(=O)cc(N4CCOCC4)oc23)cc(OC)c1	i	i	i	89.1µM
COc1ccc(C(=O)N2CCC(n3cc(-c4nc(-c5ccccc5)no4)nn3)C2)cc1F (stereo not given)	?	?	?	i
COc1ccccc1Nc1ccnc(N2CCC(C(=O)NCCSC)CC2)n1	nt	nt	?	40µM
COc1ncccc1-c1cnc2[nH]cc(CC(=O)Nc3cccnc3)c2c1	i	?	89µM	?
Cc1ccc(S(=O)(=O)NC[C@H]2O[C@H](Cc3cc(COc4ccccc4)on3)CC[C@@H]2O)cc1	i	i	?	?
O=C(NCc1cccc(C(F)(F)F)c1)C1CCN(c2ccnc3ccnn23)CC1	nt	nt	35µM	?
C=CCO[C@@H]1CCN2C(=O)c3cc(-c4ccc(F)cc4F)ccc3NC(=O)[C@H]12	i	i	112µM	i
COc1ccccc1C(=O)N1CCCN(C)c2ccccc21	i	i	79µM	?
COc1ncccc1-c1cc(C(=O)N2CCCC(OC)C2)c2c(c1)ncn2C (stereo not given)	i	i	i	89.1µM
COc1ccccc1CN[C@H]1CC(C)(C)[C@@H]2C[C@@](C)(O)CC[C@]12CCC(=O)NCCc1c[nH]c2ccccc12	i	i	28µM	28µM
CCOC(=O)[C@@H]1CN(C(=O)c2ccccc2OC(F)(F)F)[C@H]2c3ccc(OC)cc3O[C@@H]12	nt	nt	?	i
OC[C@@H]1CN(Cc2ccc(F)cc2)C[C@H]1c1nc(-c2ccncc2)no1	?	14µM	?	?
c1ccc2sc([C@H]3CCN(C4CCC4)C3)nc2c1	1.6µM	22µM	?	i
CN(C)C(=O)N1CCC2(CC1)CC(c1cccc(C(F)(F)F)c1)=NO2	nt	nt	45µM	?
Cc1cc(C)cc(NC(=O)c2ccc3c(c2)N(C)C2CCCN2C3=O)c1 (stereo not given)	i	i	70.8µM	i
O=C(c1cc2ccccc2[nH]1)N1CCC2(CC1)CN(c1ncccn1)CC2CO (stereo not given)	i	i	79µM	?
SMILES	FLuc inh	NPR1 antag	HEK cytotox	NIH3T3 tox
Cc1cnc(CN(C)Cc2cn(-c3ccccc3)nn2)[nH]1	i	i	i	i
Cc1ccccc1C(=O)N1CCN(c2cc(-c3cccs3)[nH]n2)CC1	i	i	?	?
O=C(c1ccncc1)N1CC2CCC(C1)N2Cc1ccc(-c2cccnc2)cc1	i	?	?	?
O=C(NCc1cccc(F)c1)C1CCCN(Cc2cccc(-c3ccc(F)cc3F)c2)C1 (stereo not given)	nt	nt	44.7µM	35.5µM
CC(C)(C)CN1CCC2(CC1)Cc1ccccc1CNC2=O	nt	nt	i	i
COc1ccccc1C(=O)N1CCC(CCOc2ccc(C)cc2)C1 (stereo not given)	i	?	40µM	?
COc1cccc(N2C(=O)NC(=NC3CCCCC3)C23CCCN(Cc2ccsc2)C3)c1 (stereo not given)	nt	nt	?	40µM
Cc1ccc(C(=O)Nc2ccc3c(N4CCOCC4)ncnc3c2)cc1C	?	i	?	?
CC(=O)N1CCC(C(=O)N2CC(c3nc(CCOc4cccc(C)c4)no3)C2)CC1	i	i	i	i
CC(=O)Nc1cccc(-c2ncc3c(n2)OCCN(CC2CC2)C3=O)c1	50µM	i	i	?
CC(C)(C)CN1CCNC(=O)C1CC(=O)O (stereo not given)	i	i	i	i
COc1ncccc1-c1cnc2[nH]cc(CC(=O)Nc3ccccc3)c2c1	i	?	?	40µM
CN(C)CCNC(=O)c1nc2nc(-c3ccccc3)c(-c3ccncc3)cc2n1C	i	i	?	100µM
COc1ccc(OC)c(CN2CCNc3cc(Nc4ccccc4)ncc3C2)c1	22µM	i	?	35µM
CCOC(=O)C1CCCN(C(=O)c2nc3sccn3c2-c2ccc(C)cc2)C1 (stereo not given)	nt	nt	i	i
Cn1cccc1CN1CCC(N2CC(OCC3CC3)C23CCCCC3)CC1 (stereo not given)	i	i	?	?
O=C(Nc1ccccc1)N1CCOC(CN(C(=O)c2ccco2)C2CCCC2)C1 (stereo not given)	i	i	i	i
O=C(c1ccc(=O)[nH]c1)N1CCCC(CCc2cccc(C(F)(F)F)c2)C1 (stereo not given)	i	i	?	?
CNC(=O)[C@@H]1CN2CCN(C(=O)CC3CCCC3)C[C@@H]2[C@H]1c1ccccc1	nt	nt	i	?
Cc1nn(C)c(C)c1S(=O)(=O)N1CCCC(C(=O)N2CCCn3nc(-c4ccc(F)cc4)cc3C2)C1 (stereo not given)	nt	nt	32µM	?
CCn1ccc(C(=O)N2CCC(c3nn(C)c4c3COCC4)CC2)n1	i	i	i	i
O=C(NCc1cc2n(n1)CCNC2)C1CCCN(c2ccccn2)C1 (stereo not given)	i	i	i	i
O=[S+]([O-])(c1ccc(C(F)(F)F)cc1)N1CCC2(CC1)CC(c1cccc(C(F)(F)F)c1)=NO2	nt	nt	?	i
CCc1cccc2c(C(CC(=O)NCCc3ccc(OC)c(OC)c3)c3cccc(F)c3)c[nH]c12 (stereo not given)	i	i	28µM	?

Bioassay records deposited in PubChem by National Center for Advancing Translational Sciences (NCATS).
